TDP43 rescue = qHTS of TDP-43 Inhibitors. AID 652104, 2013. TDP-43 expressing yeast growth rescue, BacTiter-Glo, 24 h. 1.8% of 410,000 active. Potency, µM (titrated, usually from 46.1 µM), without a hit: at the top dose growth rescue (activation), hits mostly activators; further: % of control where 0% means no effect; nearly all actives have a fitted effect of over 50% in size
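Cell-based yeast growth screen: TDP-43 expression induced in galactose, inoculum OD600=0.02 after raffinose pregrowth to mid-log. Read-out BacTiter-Glo luminescence at 24 hr, 30 deg C; inhibition of toxicity seen as signal increase.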
uPA generation = qHTS for Inhibitors of Cell Surface uPA Generation; cell surface uPA generation assay, qHTS; Potency, µM (series often up to 38.3 µM), for the others: top-dose activity change, negative = inhibition, most hits filed as inhibitors; 0.31% of 330,000 active; AID 540303, 2011; active means well fitted inhibition curve with a large enough effect; inconclusive means small, poorly fitted or top-dose-only effect; inactive means no such curve, though single readings can be large or run the other way; tested in mouse RAW 264.7 cells; further: on the % scale 0 is the no-effect control and ±100 the full control effect; nearly all actives have a fitted effect of over 55% in size
FUS yeast rescue = qHTS for Suppressors of FUS Proteinopathy: Primary screen using FUS-linked yeast assay. S. cerevisiae FUS-expressing, growth rescue, OD600, 24 h. Potency, µM (highest dose often 76.6 µM), usual class: activators. 0.24% of 390,000 active. AID 1347120, 2019;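 further: plate controls were DMSO vehicle for no effect and reference control for full effect; nearly all actives have a fitted effect of over 55% in size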
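Quantitative HTS measuring growth restoration of FUS-toxic yeast. Galactose-induced cells (OD 0.005) were exposed 24hr at 30C to compounds at several concentrations, then absorbance at 600 nm was recorded.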
aSyn yeast inh = qHTS of alpha-syn Inhibitors; Yeast expressing alpha-synuclein, growth rescue, BacTiter-Glo, 24 h; Potency, µM (titrated, usually from 46.1 µM), for the others: top-dose growth rescue (activation), most hits filed as activators; 0.14% of 370,000 active; AID 652106, 2013; further: % of control where 0% means no effect; nearly all actives have a fitted effect of over 65% in size
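Galactose-induced alpha-syn yeast (OD600=0.02, raffinose-pregrown) + pinned cpd, 24 hr, 30 deg C; growth by BacTiter-Glo luminescence. Growth restoration scores as activation.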
BCR signal inh = qHTS Assay to Find Inhibitors of Chronic Active B-Cell Receptor Signaling. ABC-DLBCL IkBa-CBG/CBR reporter, luminescence ratio, 4 h. Potency, µM (series often up to 46.1 µM), inactives show at the highest dose activity change, negative = inhibition, most hits filed as inhibitors. 0.05% of 340,000 active. AID 493014, 2011; active means well fitted inhibition curve with a large enough effect in the signal ratio, with a control signal flat, not every such curve was filed as active; inconclusive means small, poorly fitted or top-dose-only effect, or effect the other way, or a change in a side signal; the % refers to the signal ratio;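 further: plate controls were basal doxycycline-induced cells for no effect and cells given 10 µM MG132 for full effect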
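TMD8 ABC-DLBCL cells carrying doxycycline-inducible green luciferase fused to IkappaBalpha plus unfused red luciferase were exposed to compounds (up to 46 uM) for 4 hrs at 37C. Activity came from the overlap-corrected green/red luminescence ratio.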
Abeta yeast res = qHTS for compounds that reverse cellular toxicity of Amyloid beta (A-beta) peptide in yeast: Primary Screen; yeast expressing A-beta42, growth rescue, OD600, 48 h; response scale: 0% DMSO, 100% iron-clioquinol control; Potency, µM (highest dose often 46.1 µM), actives largely listed as activators; 0.063% of 410,000 active; further: nearly all actives have a fitted effect of over 55% in size
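Growth rescue measured by 600 nm absorbance after 48 h yeast culture at 30 C with compound. Values normalized between DMSO and an equimolar ferric chloride plus clioquinol control.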
* marks the source's active call; other numbers are inactive results; i = inactive; ? = inconclusive; . = not tested or not shown. Only some compounds are listed: those with a hit (about 2.3% of all), similar ones and a draw of the others. Unless noted, the call rests on the fitted dose curve; in most records, active means well fitted curve in the direction sought with a large enough effect; inconclusive means small, poorly fitted or top-dose-only effect, or another doubt; inactive means no such curve, though single readings can be large; an effect the other way counts as inactive or inconclusive. Potency means the concentration at half of the fitted maximal effect.

SMILES	TDP43 rescue	uPA generation	FUS yeast rescue	aSyn yeast inh	BCR signal inh	Abeta yeast res
CC1(C)CC(=O)C2=C(C1)NC1=C(C(=O)c3ccccc31)C2c1ccc(O)cc1 (stereo unspecified)	?	-2%	.	0%	-1%	i
Cc1ccccc1N/N=C/c1c(C)nc2ccccn12	8%	7%	i	2%	-5%	i
O=C(c1c(F)c(F)c(F)c(F)c1F)N1CCN(c2cccc(C(F)(F)F)c2)CC1	16µM*	3%	i	5%	?	i
CCOc1ccccc1CNC(=O)c1cn(C)c(=O)c2c1c1ccccc1n2C	3%	6%	i	-2%	3%	i
COc1cccc2c1nc(C)c1cc(C)oc12	-16%	-8%	i	-5%	?	i
CC(=O)n1c(=O)c2ccccc2c(=O)n1-c1ccccc1	3.2µM*	8%	i	-17%	5%	i
COc1cc(F)c(C2=CC(=O)C[C@H](c3ccc(F)cc3)C2)cc1F	?	10%	i	9%	0%	i
C[C@@H]1CN([C@@H](C)CO)C(=O)c2cc(NC(=O)c3ccccc3)ccc2O[C@@H](C)CCCCO[C@@H]1CN(C)S(=O)(=O)c1ccc(F)cc1	0%	.	?	0%	.	i
c1nc(N2CCOCC2)c2c3c(sc2n1)CCCC3	15%	-2%	i	5%	-11%	i
O=C1c2ccc3c4c(ccc(c24)C(=O)N1CCCCO)C(=O)N(CCCCO)C3=O	12%	2.5µM*	i	-3%	?	i
Clc1ccccc1Nc1ncnc2c1nc1n2CCCCC1	18µM*	.	i	.	.	i
Nc1cccc(Oc2c(F)c(F)c(Oc3cccc(N)c3)c(F)c2F)c1	5.6µM*	8%	i	-13%	3%	i
COc1cc(NC(=O)C(C)C)ccc1NC(=O)c1cc2ccccc2o1	-14%	14µM*	i	-1%	?	i
Cc1ccc(CNS(=O)(=O)c2ccc(Cl)s2)cc1	13µM*	.	i	9%	.	i
CCn1c(SCC(=O)Nc2cccc(NC(C)=O)c2)nnc1-c1ccco1	1%	-4%	i	5%	-6%	i
COc1ccccc1CNc1cc(-c2ccccc2)ccc1OC	13µM*	4%	.	-12%	2%	i
Cc1ccc(NC(=O)/C(C#N)=C/c2cc(C)n(-c3ccc(Br)cc3)c2C)cc1C	4µM*	.	?	.	.	i
CC(C)C1OC2c3cccc4cccc(c34)C2N1c1ccccc1 (stereo unspecified)	13µM*	4%	i	0%	-27%	i
O=C(CSc1ccc2c(c1)OCCO2)NCCc1ccc(Cl)cc1Cl	11µM*	6%	.	?	2%	i
Cc1oc2c(c(C)cc3oc(=O)c(CC(=O)N[C@@H](C)C(=O)O)c(C)c32)c1C	-4%	-2%	i	2%	-4%	i
COc1cc(NC(=O)CSc2nnc3ccccn23)cc(OC)c1OC	17%	.	i	-1%	.	i
Cc1cc(C(C)(C)C)cc(C)c1C[n+]1ccc2ccccc2c1	-11%	4.5µM*	i	0%	?	i
CN(C)S(=O)(=O)Oc1ccsc1C(=O)Nc1ccc(Cl)c(Cl)c1	22µM*	-3%	i	-3%	?	i
COc1cccc(-c2cc(C(=O)N3CCN(c4ncccn4)CC3)c3ccccc3n2)c1	18µM*	-4%	.	4%	-6%	i
COc1ccc2sc(N(CCN(C)C)C(=O)/C=C/c3cccs3)nc2c1	6%	?	i	10%	?	i
SMILES	TDP43 rescue	uPA generation	FUS yeast rescue	aSyn yeast inh	BCR signal inh	Abeta yeast res
COc1cc(-c2c(NC(=O)c3ccco3)oc3c(C)cccc3c2=O)cc(OC)c1OC	-10%	-5%	i	-6%	-1%	i
C=C1CCC2C(C)(C)[C@H](O)CC[C@@]2(C)[C@@H]1COc1cc(=O)oc2ccccc12 (stereo partly specified)	3%	-13%	35µM*	-25%	-14%	i
COc1cccc(Oc2nnnn2-c2ccccc2)c1	13µM*	0%	i	.	1%	i
O=C(CSCc1ccccc1Br)N/N=C/c1ccc2c(c1)OCO2	18µM*	-24%	.	-7%	-23%	i
O=C(c1ccc2nc[nH]c2c1)N1CCN(c2cccc(C(F)(F)F)c2)CC1	9%	-3%	i	0%	0%	i
Cn1c(NC(=O)C2CCCC2)cc(=O)n(C)c1=O	6%	16%	i	0%	-2%	i
COc1ccc(NC(=O)c2cc(-c3ccc(F)cc3OC(C)C)n[nH]2)c(OC)c1	25µM*	.	i	-19%	.	i
CC1CCN(S(=O)(=O)c2ccc(C(=O)OC(C)C(=O)N(C)C3CCCCC3)cc2)CC1 (stereo unspecified)	-19%	0%	i	-6%	4%	i
COC(=O)CS(=O)(=O)c1nc2ccccc2nc1N1CCCCC1	20µM*	.	i	.	.	i
Nc1ccc(Sc2ccc([N+](=O)[O-])cc2)cc1	?	4%	i	20µM*	20%	i
CCn1c2ccccc2c2nc3cc(C(=O)O)ccc3nc21	-16%	-1%	i	-60%	?	i
CN(CC(=O)Nc1ccccc1)CC(=O)Nc1ccccc1Cl	19%	-2%	i	10%	?	i
CN(CC1CCCO1)S(=O)(=O)c1ccc(C(=O)Nc2ccccc2F)cc1 (stereo unspecified)	?	2%	i	8%	.	i
O=C1CN(c2nc(-c3cccs3)nc3sc4c(c23)CCCC4)CCN1	20%	3%	35µM*	20%	?	i
COc1ccc(OCc2nn3c(-c4ccco4)nnc3s2)cc1	?	2%	?	6%	?	i
O=C(NCc1ccccc1)c1cc(C2CCCCN2C(=O)CCc2ccccc2)on1 (stereo unspecified)	35µM*	.	i	8%	.	i
Cn1cc(Br)c(C(=O)Nc2sc3c(c2C(N)=O)CCCC3)n1	0%	5%	i	-2%	-10%	i
Clc1cccc(-c2nc3ccc(Cl)cn3c2Cc2ccsc2)c1	?	.	i	0%	.	i
COc1ccc(C2=CC(c3cccc(C)c3)n3nnnc3N2)cc1 (stereo unspecified)	?	.	i	2%	?	i
CCCCCCCCCc1conc1C(=O)/C=C/c1ccco1	14%	.	i	1%	.	i
